Measurements as given in PubChem BioAssay (NCATS).
Where “and” joins values, the source holds several entries; their conditions need not be identical. Identical values can stand only once. Calls of active or inactive are those of the source. Where a call stands in place of a potency, no number is given. Unless noted, calls come from the whole dose curve; as a rule, active = well fitted curve in the direction sought with a large enough effect; inconclusive = small, poorly fitted or top-dose-only effect, or another doubt; inactive = no such curve, though single readings can be large; an effect the other way counts as inactive or inconclusive.

How the values were obtained:
[1] = molecular target: DNA dC->dU-editing enzyme APOBEC-3G (Homo sapiens) (UniProt Q9HC16); test: qHTS for inhibitors of Vif-A3G interactions: Validation (AID 588379)
DNA dC->dU-editing enzyme APOBEC-3G (Homo sapiens), sequence (Q9HC16 whole entry, looked up): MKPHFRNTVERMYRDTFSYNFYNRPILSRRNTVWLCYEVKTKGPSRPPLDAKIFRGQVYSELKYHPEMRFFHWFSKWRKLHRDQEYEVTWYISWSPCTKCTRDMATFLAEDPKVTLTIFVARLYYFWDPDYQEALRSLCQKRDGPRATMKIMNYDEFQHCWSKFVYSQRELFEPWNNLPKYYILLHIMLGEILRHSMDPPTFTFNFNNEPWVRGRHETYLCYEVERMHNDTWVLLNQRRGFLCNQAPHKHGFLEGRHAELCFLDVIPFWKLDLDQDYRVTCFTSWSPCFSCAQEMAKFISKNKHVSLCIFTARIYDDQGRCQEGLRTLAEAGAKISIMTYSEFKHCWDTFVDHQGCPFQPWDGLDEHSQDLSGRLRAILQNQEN
Outline: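 HeLa cells stably expressing Vif and A3G-eYFP, 700 cells/well, incubated overnight at 37 deg C, then exposed to compound overnight at 37 deg C. Inhibition of Vif-mediated degradation read as increased yellow fluorescence (Ex 488/Em 500-530) by laser-scanning cytometry.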

[2] = qHTS for Inhibitors of ATXN expression: Validation of Cytotoxic Assay (AID 588349); note: potency is the fitted concentration of half-maximal effect
Outline: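 Read-out: ATP-based luminescence (CellTiter Glo) reflecting viability of HEK293 cells after 72 hr incubation at 37 degrees C with a concentration series of each compound.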

[3] = qHTS for Inhibitors of ATXN expression: Validation (AID 588378); note: nearly all actives have a fitted effect of over 75% in size; note: potency is the fitted concentration of half-maximal effect
Outline: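 Compounds were pinned onto attached HEK293 cells carrying an ATXN2-firefly luciferase construct and incubated 24 hrs at 37 degrees C. Each well then received a fluorescent viability reagent followed by luciferase substrate for end-point luminescence.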

[4] = molecular target: Bile acid receptor (Homo sapiens) (UniProt Q96RI1); test: qHTS assay for small molecule antagonists of farnesoid X receptor signaling (AID 588526; calls by dose curve)
Bile acid receptor (Homo sapiens), sequence (Q96RI1 whole entry, looked up): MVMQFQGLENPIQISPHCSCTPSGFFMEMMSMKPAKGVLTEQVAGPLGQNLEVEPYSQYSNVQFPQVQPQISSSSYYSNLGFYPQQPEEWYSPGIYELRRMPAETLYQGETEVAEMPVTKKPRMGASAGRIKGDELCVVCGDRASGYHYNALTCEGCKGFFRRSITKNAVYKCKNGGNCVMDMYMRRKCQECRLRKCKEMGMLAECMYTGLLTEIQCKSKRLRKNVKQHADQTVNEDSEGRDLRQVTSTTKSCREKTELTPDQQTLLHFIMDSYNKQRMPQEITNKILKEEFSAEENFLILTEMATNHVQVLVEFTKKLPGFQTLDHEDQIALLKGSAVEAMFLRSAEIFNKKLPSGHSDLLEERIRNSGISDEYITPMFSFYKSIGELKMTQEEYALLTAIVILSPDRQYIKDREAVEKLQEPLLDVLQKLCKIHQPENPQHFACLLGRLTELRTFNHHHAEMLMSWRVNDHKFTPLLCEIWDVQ
Outline: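 Beta-lactamase reporter antagonist mode: HEK293T FXR-UAS-bla cells, titrated compound, CDCA stimulation, 16 h 37 C, CCF4 dye 2 h RT. Data normalized to CDCA 50 uM and DMSO; Hill-fit IC50.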

[5] = molecular target: Glucocorticoid receptor (Homo sapiens) (UniProt P04150); test: qHTS assay for small molecule agonists of glucocorticoid receptor signaling (AID 588532; active = well fitted curve in the direction sought with a large enough effect in the signal ratio, with a control signal flat; inconclusive = small, poorly fitted or top-dose-only effect, or a change in a side signal; inactive = no such curve, though single readings can be large or run the other way; the % refers to the signal ratio); conditions: HeLa MMTV-bla, beta-lactamase ratio, agonist, 18 h; stronger effect = higher value; percent of dexamethasone control, DMSO zero
Glucocorticoid receptor (Homo sapiens), sequence (P04150 whole entry, looked up): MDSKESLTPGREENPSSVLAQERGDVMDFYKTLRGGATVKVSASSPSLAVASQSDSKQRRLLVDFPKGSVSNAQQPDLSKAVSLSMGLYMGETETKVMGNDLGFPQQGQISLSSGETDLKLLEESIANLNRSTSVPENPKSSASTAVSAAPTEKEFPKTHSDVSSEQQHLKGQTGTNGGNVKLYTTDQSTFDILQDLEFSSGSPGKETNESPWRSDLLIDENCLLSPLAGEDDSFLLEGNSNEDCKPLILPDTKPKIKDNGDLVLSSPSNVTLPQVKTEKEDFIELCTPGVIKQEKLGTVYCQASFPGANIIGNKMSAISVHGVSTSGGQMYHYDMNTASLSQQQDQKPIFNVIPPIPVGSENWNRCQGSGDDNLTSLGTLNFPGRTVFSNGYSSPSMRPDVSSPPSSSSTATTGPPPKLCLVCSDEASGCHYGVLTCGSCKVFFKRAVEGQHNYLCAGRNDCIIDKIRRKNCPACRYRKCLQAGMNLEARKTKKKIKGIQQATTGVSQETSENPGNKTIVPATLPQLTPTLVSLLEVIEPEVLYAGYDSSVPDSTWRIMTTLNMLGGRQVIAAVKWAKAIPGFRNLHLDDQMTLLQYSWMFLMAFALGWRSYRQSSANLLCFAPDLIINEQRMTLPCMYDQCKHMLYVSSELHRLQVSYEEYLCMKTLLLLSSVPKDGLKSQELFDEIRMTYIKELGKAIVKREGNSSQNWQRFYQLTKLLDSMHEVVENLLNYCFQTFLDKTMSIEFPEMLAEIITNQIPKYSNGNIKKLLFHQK
Outline: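 Using MMTV-bla HeLa cells in medium with 1% stripped FBS and 25 mM HEPES, compounds were titrated and incubated overnight-length (18 h). Beta-lactamase cleavage of CCF4 was quantified by dual-emission fluorescence.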

[6] = molecular target: Glucocorticoid receptor (Homo sapiens) (UniProt P04150); test: qHTS assay for small molecule antagonists of glucocorticoid receptor signaling (AID 588533; active = well fitted inhibition curve with a large enough effect in the signal ratio, with a control signal flat, not every such curve was filed as active; inconclusive = small, poorly fitted or top-dose-only effect, or effect the other way, or a change in a side signal; the % refers to the signal ratio;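 note: cells stimulated with 2 nM dexamethasone as agonist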)
Outline: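 Antagonist-mode qHTS: compound titrations added to GRE-bla HeLa cells, then dexamethasone 2 nM final; 18 h, 37 C. CCF4 FRET fluorescence normalized to dexamethasone and DMSO; IC50 from Hill fit.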

[7] = molecular target: Peroxisome proliferator-activated receptor gamma (Homo sapiens) (UniProt P37231); test: qHTS assay for small molecule agonists of peroxisome proliferator-activated receptor gamma signaling (AID 588536; active = well fitted curve in the direction sought with a large enough effect in the signal ratio, with a control signal flat, not every such curve was filed as active; inconclusive = small, poorly fitted or top-dose-only effect, or effect the other way, or a change in a side signal; inactive = no such curve, though single readings can be large or run the other way; the % refers to the signal ratio)
Peroxisome proliferator-activated receptor gamma (Homo sapiens), sequence (P37231 whole entry, looked up): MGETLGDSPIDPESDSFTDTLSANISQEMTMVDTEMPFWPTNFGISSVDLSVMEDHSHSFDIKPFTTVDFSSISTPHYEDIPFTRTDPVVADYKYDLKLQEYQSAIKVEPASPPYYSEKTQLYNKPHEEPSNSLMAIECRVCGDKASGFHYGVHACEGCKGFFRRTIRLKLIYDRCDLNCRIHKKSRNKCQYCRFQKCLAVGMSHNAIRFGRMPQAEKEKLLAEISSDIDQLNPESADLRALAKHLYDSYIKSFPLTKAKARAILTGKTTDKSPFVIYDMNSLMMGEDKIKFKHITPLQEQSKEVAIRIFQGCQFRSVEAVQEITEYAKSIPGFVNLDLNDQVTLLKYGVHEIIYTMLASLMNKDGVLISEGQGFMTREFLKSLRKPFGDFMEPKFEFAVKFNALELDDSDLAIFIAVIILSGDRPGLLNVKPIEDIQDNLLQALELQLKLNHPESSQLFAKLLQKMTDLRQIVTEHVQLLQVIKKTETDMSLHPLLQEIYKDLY
Outline: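 GeneBLAzer PPAR-gamma-UAS-bla HEK293 cells in 1% charcoal/dextran-treated FBS medium were treated 16 h at 37 C with compounds. Beta-lactamase activity was read by CCF4 ratio (460/530 nm). Response was normalized to 2 uM rosiglitazone (100%) and DMSO, then Hill-fitted for EC50 and efficacy.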

[8] = molecular target: Peroxisome proliferator-activated receptor gamma (Homo sapiens) (UniProt P37231); test: qHTS assay for small molecule antagonists of peroxisome proliferator-activated receptor gamma signaling (AID 588537; active = well fitted inhibition curve with a large enough effect in the signal ratio, with a control signal flat, not every such curve was filed as active; inconclusive = small, poorly fitted or top-dose-only effect, or effect the other way, or a change in a side signal; the % refers to the signal ratio; note: potency is the fitted concentration of half-maximal effect)
Outline: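 Antagonist mode, beta-lactamase reporter in HEK293; charcoal/dextran FBS 1%; 3000 cells/well, 37 C 6-6.5 h; cpd titration + rosiglitazone 50 nM final, 16 h 37 C; CCF4, 2 h RT; 460/530 nm; Hill fit → IC50, efficacy.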

[9] = molecular target: Vitamin D3 receptor (Homo sapiens) (UniProt P11473); test: qHTS assay for small molecule antagonists of vitamin D receptor signaling (AID 588541; calls by dose curve;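 note: receptor activated by calcitriol during compound treatment; series mostly up to about 77 µM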)
Vitamin D3 receptor (Homo sapiens), sequence (P11473 whole entry, looked up): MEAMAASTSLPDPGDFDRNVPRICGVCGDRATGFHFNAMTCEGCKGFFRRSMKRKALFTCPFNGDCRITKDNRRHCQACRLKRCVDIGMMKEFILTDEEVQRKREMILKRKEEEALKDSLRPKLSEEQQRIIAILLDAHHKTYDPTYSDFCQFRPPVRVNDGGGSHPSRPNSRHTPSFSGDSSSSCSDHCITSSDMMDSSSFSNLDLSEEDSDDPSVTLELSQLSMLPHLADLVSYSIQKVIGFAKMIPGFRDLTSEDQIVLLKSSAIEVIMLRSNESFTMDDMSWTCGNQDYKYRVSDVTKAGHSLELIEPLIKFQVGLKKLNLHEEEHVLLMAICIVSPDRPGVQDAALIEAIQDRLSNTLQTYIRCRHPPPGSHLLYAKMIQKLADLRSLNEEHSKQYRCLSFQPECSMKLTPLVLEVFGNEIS
Outline: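 Antagonist-mode beta-lactamase reporter assay: HEK293T VDR-UAS-bla cells were exposed to titrated compound alongside 1-alpha,25-dihydroxyvitamin D3 at 3 nM final for 16 h. Values were normalized to the 50 nM agonist control and DMSO basal, with IC50 and efficacy from Hill equation fits.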

[10] = qHTS assay for small molecule agonists of retinoid X receptor alpha signaling (AID 588544; calls by dose curve); conditions: HEK293T RXRa-UAS-bla, beta-lactamase reporter, 18 h; 530 nm emission
[11] = molecular target: Retinoic acid receptor RXR-alpha (Homo sapiens) (UniProt P19793); test: as above
Retinoic acid receptor RXR-alpha (Homo sapiens), sequence (P19793 whole entry, looked up): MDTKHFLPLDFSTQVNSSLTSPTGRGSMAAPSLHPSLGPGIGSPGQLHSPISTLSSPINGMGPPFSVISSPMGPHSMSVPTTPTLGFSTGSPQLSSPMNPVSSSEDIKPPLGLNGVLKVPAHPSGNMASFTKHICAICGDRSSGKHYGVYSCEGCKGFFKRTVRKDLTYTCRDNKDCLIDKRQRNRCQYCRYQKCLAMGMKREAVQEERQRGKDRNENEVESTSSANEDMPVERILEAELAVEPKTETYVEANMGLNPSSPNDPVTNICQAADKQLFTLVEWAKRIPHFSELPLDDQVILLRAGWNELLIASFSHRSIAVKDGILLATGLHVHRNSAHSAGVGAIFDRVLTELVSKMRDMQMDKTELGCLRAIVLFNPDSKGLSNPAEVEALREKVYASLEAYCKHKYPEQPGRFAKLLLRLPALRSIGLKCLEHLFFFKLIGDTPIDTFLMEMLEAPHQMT

[12] = molecular target: Thyroid hormone receptor beta (Homo sapiens) (UniProt P10828); test: qHTS assay for small molecule agonists of thyroid hormone receptor beta signaling (AID 588545; calls by dose curve)
Thyroid hormone receptor beta (Homo sapiens), sequence (P10828 whole entry, looked up): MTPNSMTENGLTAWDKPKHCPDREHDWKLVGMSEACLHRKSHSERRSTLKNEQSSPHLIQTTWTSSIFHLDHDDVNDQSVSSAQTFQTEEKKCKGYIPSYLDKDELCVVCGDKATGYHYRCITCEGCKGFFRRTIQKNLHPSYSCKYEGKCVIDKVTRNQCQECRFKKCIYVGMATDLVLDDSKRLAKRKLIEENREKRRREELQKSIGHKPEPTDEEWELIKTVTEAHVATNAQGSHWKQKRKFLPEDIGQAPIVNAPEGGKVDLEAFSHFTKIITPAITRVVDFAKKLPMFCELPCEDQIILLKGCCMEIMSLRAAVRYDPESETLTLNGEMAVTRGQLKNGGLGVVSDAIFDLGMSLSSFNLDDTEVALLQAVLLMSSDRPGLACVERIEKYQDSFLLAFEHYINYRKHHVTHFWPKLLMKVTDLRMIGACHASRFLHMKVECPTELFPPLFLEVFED
Outline: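 Efficacy and EC50 values derive from Hill fits of qHTS titration data, normalized to 10 nM T3 and DMSO-only wells. HEK 293 reporter cells were stimulated for 18 hrs at 37 C, with beta-lactamase activity measured by CCF4 fluorescence.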

[13] = qHTS assay for small molecule antagonists of retinoid X receptor alpha signaling (AID 588546; active = well fitted inhibition curve with a large enough effect in the signal ratio, with a control signal flat, not every such curve was filed as active; inconclusive = small, poorly fitted or top-dose-only effect, or effect the other way, or a change in a side signal; inactive = no such curve, though single readings can be large or run the other way; the % refers to the signal ratio;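 note: cells stimulated with 9-cis-retinoic acid as agonist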); conditions: HEK293T RXRa-UAS-bla, beta-lactamase ratio, antagonist mode; measured here: W530 green channel, cytotoxicity proxy
Outline: (§1)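 Beta-lactamase reporter inhibition, read as CCF4 fluorescence ratio (ex 405, em 460/530 nm) after 2 h at RT. HEK293T UAS-bla cells, 2500/well, were stimulated with 9-cis-RA at 500 or 100 nM final alongside test compound for 18 h at 37 C.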

[14] = molecular target: Retinoic acid receptor RXR-alpha (Homo sapiens) (UniProt P19793); test: as above; conditions: HEK293T RXRa-UAS-bla, beta-lactamase ratio, antagonist mode
Outline: as §1

[15] = qHTS assay for small molecule antagonists of peroxisome proliferator-activated receptor delta signaling (AID 588535); conditions: HEK293T PPARd-UAS-bla, beta-lactamase FRET ratio, 18 h; 460 nm channel;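 note: cells co-treated with a PPAR-delta agonist as stimulator during compound exposure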
Outline: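 HEK293T PPAR-delta-UAS-bla cells, 4000/well, 2% charcoal/dextran FBS; 5 h 37 C; cpd titration; 18 h 37 C; CCF4 2 h RT; FI 460/530 nm; Hill fit → IC50, efficacy.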

[16] = molecular target: Estrogen receptor (Homo sapiens) (UniProt P03372); test: qHTS assay for small molecule agonists of estrogen receptor alpha signaling (AID 588514; calls by dose curve; note: nearly all actives have a fitted effect of over 70% in size)
Estrogen receptor (Homo sapiens), sequence (P03372 whole entry, looked up): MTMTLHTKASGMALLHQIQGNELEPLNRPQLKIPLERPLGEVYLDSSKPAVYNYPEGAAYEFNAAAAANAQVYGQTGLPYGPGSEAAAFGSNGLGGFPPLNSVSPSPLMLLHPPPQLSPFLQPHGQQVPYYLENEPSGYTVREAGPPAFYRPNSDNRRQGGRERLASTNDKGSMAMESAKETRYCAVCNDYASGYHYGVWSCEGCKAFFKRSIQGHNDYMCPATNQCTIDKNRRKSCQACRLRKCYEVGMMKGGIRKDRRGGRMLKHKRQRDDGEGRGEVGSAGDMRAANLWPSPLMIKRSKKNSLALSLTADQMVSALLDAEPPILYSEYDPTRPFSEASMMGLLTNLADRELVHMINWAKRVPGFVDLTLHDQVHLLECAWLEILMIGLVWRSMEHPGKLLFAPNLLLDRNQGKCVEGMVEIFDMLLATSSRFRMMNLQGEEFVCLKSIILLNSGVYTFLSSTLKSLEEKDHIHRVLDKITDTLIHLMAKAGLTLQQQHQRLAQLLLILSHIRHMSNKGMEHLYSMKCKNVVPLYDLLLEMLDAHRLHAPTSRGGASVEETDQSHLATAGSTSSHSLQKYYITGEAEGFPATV
Outline: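 Cells were plated at 5000/well, incubated 4 hrs at 37 C, dosed with compound titration series, incubated 18 hrs at 37 C, loaded with CCF4 dye for 2 hrs at RT, then fluorescence was read.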

[17] = molecular target: Vitamin D3 receptor (Homo sapiens) (UniProt P11473); test: qHTS assay for small molecule agonists of vitamin D receptor signaling (AID 588543; calls by dose curve)
Outline: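 Reporter cells (HEK293T, VDR-UAS-bla) were seeded in medium with 2% charcoal-stripped serum and incubated 5 h, then compounds in concentration series were added for 16 h at 37 °C. Stimulation was scaled between DMSO basal and 50 nM 1α,25-dihydroxyvitamin D3.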

[18] = molecular target: Estrogen receptor (Homo sapiens) (UniProt P03372); test: qHTS assay for small molecule antagonists of estrogen receptor alpha signaling (AID 588513; active = well fitted curve in the direction sought with a large enough effect in the signal ratio, with a control signal flat, not every such curve was filed as active; inconclusive = small, poorly fitted or top-dose-only effect, or effect the other way, or a change in a side signal; inactive = no such curve, though single readings can be large or run the other way; the % refers to the signal ratio; note: potency is the fitted concentration of half-maximal effect)
Outline: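 Fluorescence from CCF4 substrate after 2 h at room temperature gave reporter activity; cells had been exposed to compound and 0.5nM 17-beta-estradiol for 18 h at 37 C. Hill-equation fitting yielded IC50 and maximal response.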

O=c1oc2c(O)c(O)cc3c(=O)oc4c(O)c(O)cc1c4c23
outcome [1]: inactive

Cc1ccc(S(=O)(=O)N[C@@H](Cc2ccccc2)C(=O)CCl)cc1
Potency [2]: 14.1 µM (active) | Potency [3]: 22.4 µM (active)

CCOC(=O)c1ccc(OC(=O)CCCCCN=C(N)N)cc1
outcome [1]: inactive

COc1cc2ncnc(Nc3cccc(Cl)c3)c2cc1OC
Potency [2]: inactive | Potency [3]: inactive | outcome [1]: inactive

CCN1CCCC1CNC(=O)c1cc(S(N)(=O)=O)ccc1OC (stereo not drawn)
Potency [2]: inactive | Potency [3]: inactive | outcome [1]: inactive

O=S(=O)(c1cccc2cnccc12)N1CCCNCC1
outcome [1]: inactive

OCc1ccc(-c2nn(Cc3ccccc3)c3ccccc23)o1
Potency [2]: inactive

O=C(O)C1CCCN(CCC=C(c2ccccc2)c2ccccc2)C1 (stereo not drawn)
Potency [2]: inactive | Potency [3]: inactive | outcome [1]: inactive

CCN(CC)CC#CCOC(=O)C(O)(c1ccccc1)C1CCCCC1 (stereo not drawn)
Potency [3]: inactive

NC(=O)c1cccc(N)c1
Potency [2]: inactive | Potency [3]: inactive | outcome [1]: inactive

CC1=C(C(=O)O)N2C(=O)[C@@H](NC(=O)C(N)c3ccccc3)[C@H]2SC1 (stereo partly drawn)
Potency [2]: inactive | Potency [3]: inactive

COc1cc([C@@H]2c3cc4c(cc3[C@H](O)[C@H]3COC(=O)[C@H]23)OCO4)cc(OC)c1OC
outcome [1]: inactive

CCN(CC)CCn1c(=O)c(Cc2ccc(OC)cc2)nc2ccccc21
Potency [2]: inactive | Potency [3]: inactive

CCCCS(=N)(=O)CCC(N)C(=O)O (stereo not drawn)
Potency [2]: inactive | Potency [3]: inactive

COc1cc2nc(N3CCCN(C)CC3)nc(NC3CCN(Cc4ccccc4)CC3)c2cc1OC
Potency [3]: 7.94 µM (active)

N[C@@H](Cc1ccc(O)c(O)c1)C(=O)O
Potency [2]: inactive | Potency [3]: inactive | outcome [4]: inactive | activation [5]: -2.15% (inactive) | outcome [6]: inactive | outcome [7]: inactive | Potency [8]: inactive | outcome [9]: inactive | max response [10]: -21.2% | outcome [11]: inactive | outcome [12]: inactive | max response [13]: -19.3% | max response [14]: 0.985% (inactive)

Nc1nc(N)c2nc(CNc3ccc(C(=O)NC(CCC(=O)O)C(=O)O)cc3)cnc2n1 (stereo not drawn)
Potency [2]: inactive | Potency [3]: inactive | activation [5]: 7.7% (inactive) | outcome [6]: inactive | max response [15]: 44.5% | outcome [9]: inactive

CC1CC2C3CCC4=CC(=O)C=C[C@]4(C)[C@@]3(F)[C@@H](O)C[C@]2(C)[C@@]1(O)C(=O)CO (stereo partly drawn)
Potency [2]: inactive | Potency [3]: inactive

NC(=O)c1ccc2[nH]ccc2c1
Potency [2]: inactive | Potency [3]: inactive

CC(=O)[C@H]1CC[C@H]2[C@@H]3CCC4=CC(=O)CC[C@]4(C)[C@H]3CC[C@]12C
Potency [2]: inactive | Potency [3]: inactive | outcome [1]: inactive | outcome [16]: inactive | outcome [17]: inactive | outcome [12]: inactive

CC(C)NCC(O)c1ccc(NS(C)(=O)=O)cc1 (stereo not drawn)
Potency [2]: inactive | Potency [3]: inactive

COc1ccc2cc3[n+](cc2c1OC)CCc1cc2c(cc1-3)OCO2
Potency [18]: inactive | activation [5]: 1.14% (inactive) | outcome [7]: inactive | outcome [9]: inactive | outcome [17]: inactive | outcome [12]: inactive | max response [13]: 2.18% | max response [14]: -28% (inactive)

O=C(O)c1cc(=O)[nH]c(=O)[nH]1
Potency [18]: inactive | activation [5]: -4.81% (inactive) | outcome [7]: inactive | max response [10]: 0.884% | outcome [11]: inactive | outcome [12]: inactive | max response [13]: 2.15% | max response [14]: 5.81% (inactive)

CC1=NN(c2ccccc2)C(=O)C1
outcome [1]: inactive | Potency [18]: inactive | outcome [16]: inactive | outcome [4]: inactive | outcome [6]: inactive | max response [15]: -24.3% | outcome [7]: inactive | outcome [12]: inactive | max response [13]: 3.18% | max response [14]: 23.1% (inactive)

Cc1noc(NS(=O)(=O)c2ccc(N)cc2)c1C
outcome [1]: inactive | Potency [18]: inactive | outcome [16]: inactive | outcome [4]: inactive | max response [15]: 23.8% and 11.7% | outcome [7]: inactive | Potency [8]: inactive | max response [10]: 3.43% | outcome [11]: inactive | outcome [12]: inactive | max response [13]: 9.97% and -11.9% | max response [14]: 10.6% (inactive) and -8.28% (inactive)

S=P(N1CC1)(N1CC1)N1CC1
Potency [18]: inactive | outcome [4]: inactive | activation [5]: -9.54% (inactive) | outcome [6]: inactive | max response [15]: 6.13% | outcome [7]: inactive | Potency [8]: inactive | outcome [9]: inactive | outcome [17]: inactive | max response [10]: -19.8% | outcome [11]: inactive | outcome [12]: inactive

NNC(=O)c1ccncc1
Potency [18]: inactive | outcome [16]: inactive | activation [5]: -1.09% (inactive) | outcome [6]: inactive | max response [15]: 0.593% | outcome [7]: inactive | Potency [8]: inactive | outcome [9]: inactive | outcome [17]: inactive | max response [10]: 1.41% | outcome [11]: inactive | outcome [12]: inactive | max response [13]: 1.75% | max response [14]: 3.12% (inactive)

CN(C)c1ccc(C(=C2C=CC(=[N+](C)C)C=C2)c2ccc(N(C)C)cc2)cc1
Potency [18]: 28.2 µM [inconclusive] (active) | activation [5]: -0.396% (inactive) and -10.9% (inactive) | Potency [8]: 44.7 µM (active) | outcome [9]: inactive | outcome [17]: inactive | outcome [12]: inactive
